This passage reports growth inhibition results from PubChem BioAssay (NCI).

The experiment in a line: NCI Yeast Anticancer Drug Screen. Data for the rad52 strain (AID 147).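 Also: 0% = growth of vehicle-treated control cultures.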 To be noted: S. cerevisiae rad52 mutant growth inhibition, stronger effect = higher value. On the procedure:
Growth inhibition of yeast strains with defined genetic alterations is measured as a screen for potential anti-cancer activity. Selected strains with alterations in DNA damage repair or cell cycle control were exposed to compounds and growth inhibition was measured relative to vehicle treated controls. The strain used in this assay is rad52

Compounds without any hit were thinned out: in the full panel of roughly 79,000, 15% have a hit. Unmarked numbers belong to inactive results. Activity calls are given as the source filed them. Rule as the data show it: active = growth inhibition above about 70%; inactive = the rest.

As to `CCN(CC)C(=S)N/N=C(/C)c1cccc(/C(C)=N\NC(=S)N(CC)CC)n1`, the growth inhibition is -24% (at 1.2 µM); -15% (at 3.7 µM); 7% (at 11.0 µM); 43% (at 33.0 µM); 90% (active) (at 100.0 µM).

`COC1=CC(=O)C2C(C1=O)C(c1ccc(Cl)cc1)[C@@H]2C` (stereo not given in full): the growth inhibition (at 1.2 µM) was 12%; the growth inhibition (at 3.7 µM) was 25%; the growth inhibition (at 11.0 µM) was 98% (active); the growth inhibition (at 33.0 µM) is 99% (active); the growth inhibition (at 100.0 µM) was 99% (active).

`O=C(Nc1ccccc1)C(=O)C(C(=O)c1ccccc1)C(c1ccccc1)c1ccccc1` (stereo not given): the growth inhibition (at 1.2 µM) is 8%; the growth inhibition (at 3.7 µM) was 10%; the growth inhibition (at 11.0 µM) is 15%; the growth inhibition (at 33.0 µM) was 23%; the growth inhibition (at 100.0 µM) was 36%.

Take `CCCCN(CCCC)CCSc1ccc(Cl)cc1`: the growth inhibition is -6% (at 1.2 µM); -13% (at 3.7 µM); -10% (at 11.0 µM); 16% (at 33.0 µM); 95% (active) (at 100.0 µM).

Take `COc1ccc(OC)c2cc3ccccc3cc12`: the growth inhibition is 11% (at 1.2 µM); -9% (at 3.7 µM); 6% (at 11.0 µM); 10% (at 33.0 µM); 17% (at 100.0 µM).

Consider `O=C1C=CC(=O)c2c(O)c(Nc3ccc(OC(F)(F)F)cc3)c(Cl)c(O)c21`, for which the growth inhibition (at 1.2 µM) was 9%; the growth inhibition (at 3.7 µM) is 12%; the growth inhibition (at 11.0 µM) is 17%; the growth inhibition (at 33.0 µM) was 32%; the growth inhibition (at 100.0 µM) was 81% (active).

`Cn1c(=O)c2ccccc2c2ccccc21`: the growth inhibition runs as follows: (at 1.2 µM) -2%; (at 3.7 µM) 9%; (at 11.0 µM) 32%; (at 33.0 µM) 88% (active); (at 100.0 µM) 96% (active).

In the case of `COc1cc(C2SCC(=O)N2c2nnc(C(F)(F)F)s2)cc(OC)c1OC` (stereo not given), the growth inhibition reads like this: (at 1.2 µM) -1%; (at 3.7 µM) -3%; (at 11.0 µM) -2%; (at 33.0 µM) -3%; (at 100.0 µM) -5%.
